{"source": "PubChem BioAssay (NCI)", "note": "This is part of a sample that, as a whole, favours compounds with a hit. Of some 83,000 tested, about 20% had one in any assay.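 Growth was measured after 48 h exposure to one concentration of compound in 96-well plates. Values under 10 count as active.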 Active and inactive are the calls of the source."}
{"test_system": "HL-60(TB) leukemia", "experiment": "NCI-60 one-dose screen, 48 h (100 = growth as untreated, 0 = no growth, -100 = all killed)", "settings": "10 µM unless noted"}
{"smiles": "C/C=C/C/C=C/[C@H](C)C[C@H](O)[C@@H]1C[C@@H]2O[C@H]2/C=C/[C@@H]2OC(C)(C)O[C@H]2/C=C/C[C@H](C)CC(=O)O1", "growth": "31.2% (inactive)"}
{"smiles": "CC1(C)CC[C@]2(C(=O)O)CC[C@]3(C)C(=CC[C@@H]4[C@@]5(C)C/C(=C/c6cccnc6)[C@H](O)C(C)(C)[C@@H]5CC[C@]43C)[C@@H]2C1", "growth": "-8.82% [100 µM] (active)"}
{"smiles": "O=c1[nH]c(NCc2ccccc2)nc2nc(Nc3ccc(NC(=S)Nc4ccccc4)cc3)nc(-c3ccc(O)cc3O)c12", "growth": "98.4% (inactive)"}
{"smiles": "CCn1c2ccccc2c2ccc(C(C)=O)cc21", "growth": "118% (inactive)"}
{"smiles": "COc1cc(-c2nn(-c3ccc(NC(=O)c4cc(Cl)cc(Cl)c4)cc3)cc2-c2ccncc2)ccc1Cl", "growth": "41% (inactive)"}
{"smiles": "COc1cc2c(c(OC)c1)C1c3cc(OC)ccc3NC(=O)N1CC2", "note": "(stereo unspecified)", "growth": "66.3% (inactive)"}
{"smiles": "CC(Cc1ccco1)C(=O)NC(N)=O", "note": "(stereo unspecified)", "growth": "87.5% (inactive)"}
{"smiles": "C=C(C[C@@](O)(C(=O)Oc1ccccc1)C(=O)C1CCCCC1)c1ccccc1", "growth": "112% (inactive)"}
{"smiles": "Cc1ccc(-c2nc(N3CCN(C(=O)c4ccc(OC(F)(F)F)cc4)CC3)c3ccccc3n2)cc1", "growth": "97.5% (inactive)"}
{"smiles": "CCCCOC(=O)C1OC(Oc2ccc3c(C)cc(=O)oc3c2)[C@@H](OC(C)=O)C(OC(C)=O)C1OC(C)=O", "note": "(stereo partly specified)", "growth": "102% (inactive)"}
{"smiles": "CC(=O)c1ccc(NS(=O)(=O)c2cccc(C(=O)Nc3ccc(Br)cc3)c2)cc1", "growth": "47.3% [25 µM] (inactive)"}
{"smiles": "Cc1cccc(-c2nc(C(C)C)sc2-c2ccnc(NCCCNS(=O)(=O)c3ccc(Cl)cc3)c2)c1", "growth": "80.1% (inactive)"}
{"smiles": "CN(C)C/C=C/C(=O)Nc1cc2c(Nc3ccc(F)c(Cl)c3F)ncnc2cc1OCCOC(F)F", "growth": "13.2% (inactive)"}
{"smiles": "COC(=O)c1[nH]cnc1/N=N/N(C)CCO", "growth": "86.5% (inactive)"}
{"smiles": "CCOC(=O)CNP(=O)(OC[C@@H](Cc1ccccc1)NC(=O)c1cc2ccccc2s1)Oc1ccccc1", "note": "(stereo partly specified)", "growth": "79.4% (inactive)"}
{"smiles": "C=C1c2c(C)nn(-c3ccc(S(N)(=O)=O)cc3)c2N(C)C23CC1C1(C)c4c(C)nn(-c5ccc(S(N)(=O)=O)cc5)c4N(C)C(C)(CC12)C3", "note": "(stereo unspecified)", "growth": "8.58% (active)"}
{"smiles": "COc1ccc(-c2ccc(-c3ccc(C(=N)N)nc3)s2)cc1Cl", "growth": "-48.7% (active)"}
{"smiles": "Nc1n[nH]c2ccc([C@@H]3Nc4ccc5[nH]ncc5c4[C@H]4C5C=CC(C5)[C@@H]34)cc12", "note": "(stereo partly specified)", "growth": "-24.9% (active)"}
{"smiles": "CCCCCCCCCCCCCCCCCCNC(=O)[C@H]1CSC(c2ccc(OC)c(F)c2)N1", "note": "(stereo partly specified)", "growth": "-60.3% (active)"}
{"smiles": "Cc1csc(-c2ccc3c(c2)COC3(CCCN(C)C)c2ccc(F)cc2)c1", "note": "(stereo unspecified)", "growth": "-47.9% (active)"}
{"smiles": "CC(=O)c1c(C)[nH]c(-c2nc3ccc(N4CCN(C)CC4)cc3[nH]2)c1-c1ccccc1", "growth": "4.85% (active)"}
{"smiles": "C=C(CNCCc1ccc(O)cc1)[C@@H]1CC[C@]2(COC3CCCCO3)CC[C@]3(C)[C@H](CC[C@@H]4[C@@]5(C)CCC(NCCO)C(C)(C)[C@@H]5CC[C@]43C)[C@@H]12", "note": "(stereo partly specified)", "growth": "-59.5% (active)"}
{"smiles": "O=c1c(-c2nc3ccccc3[nH]2)cc2ccccc2n1Cc1cn(Cc2ccccc2Cl)nn1", "growth": "67.4% (inactive)"}
{"smiles": "Cn1cc(-c2nc3c(F)cc4[nH]ncc4c3c3c2CCCC3)c(C(F)F)n1", "growth": "10.8% (inactive)"}
{"smiles": "CCCCCc1ccc(S(=O)(=O)Nc2ccc3nc(N)oc3c2)cc1", "growth": "28.9% (inactive)"}
{"smiles": "CC(=O)Nc1ccc(S(=O)(=O)N/N=C\\c2ccc(Cl)c(Cl)c2)cc1", "growth": "1.93% (active)"}
